Measured values: PubChem BioAssay (EPA / NIEHS)
Calls of active or inactive are those of the source. How the source made its calls: active means hit-call score of the fitted dose curve at least 0.9, where 1 is the maximum; inactive means score below 0.9.

assay: APR_HepG2_NuclearSize_72hr: Apredica 72-hour HepG2 Assay for Nuclear Size (AID 2282925); conditions: high-content imaging, actives raise or lower the signal
Outline: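 Read-out: nuclear diameter from Hoechst 33342 images (ArrayScan, 20x, six fields/well), via cell-cycle image analysis. HepG2 were dosed 0.39–200 uM for 72 hr in 0.5% DMSO. Bidirectional fit relative to DMSO.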

| Structure (SMILES) | outcome | AC50 |
| --- | --- | --- |
| C[C@]12CCC(=O)C=C1CC[C@@H]1[C@@H]2CC[C@]2(C)C(=O)CC[C@@H]12 | inactive |  |
| O=S(=O)(O)C(F)(F)C(F)(F)C(F)(F)C(F)(F)C(F)(F)C(F)(F)F | inactive |  |
| CCOP(=S)(OCC)SCSC(C)(C)C | inactive |  |
| O=C(NC(=O)c1cc(F)c(F)cc1Cl)Nc1cc(F)ccc1N1CCC(C(=O)O)CC1 | inactive |  |
| CC(c1ccc(O)cc1)(c1ccc(O)cc1)c1ccc(O)cc1 |  | 105 µM (active) |
| ClC1=C(Cl)[C@]2(Cl)[C@@H]3[C@@H](Cl)[C@H]4O[C@H]4[C@@H]3C1(Cl)C2(Cl)Cl | inactive |  |
| Cc1ccccc1[N+](=O)[O-] | inactive |  |
| ClC1=C(Cl)[C@]2(Cl)[C@@H]3[C@H]4C[C@H]([C@@H]5O[C@H]45)[C@@H]3[C@@]1(Cl)C2(Cl)Cl | inactive |  |
| Oc1c(Cl)c(Cl)c(Cl)c(Cl)c1Cl | inactive |  |
| CCCCCCCCCc1ccc(O)cc1 | inactive |  |
| O=S(=O)(O)C(F)(F)C(F)(F)C(F)(F)C(F)(F)F | inactive |  |
| Cc1cc(-c2ccc(N)c(C)c2)ccc1N | inactive |  |
| CC#Cc1cc(C)nc(Nc2ccccc2)n1 | inactive |  |
| O=C(O)C(F)(F)C(F)(F)C(F)(F)C(F)(F)C(F)(F)C(F)(F)C(F)(F)C(F)(F)F | inactive |  |
| O=C(O)C(F)(F)C(F)(F)C(F)(F)C(F)(F)C(F)(F)C(F)(F)C(F)(F)C(F)(F)C(F)(F)F |  | 122 µM (active) |
| CCCCCCCCCC[N+](C)(C)CCCCCCCCCC | inactive |  |
| CCC(=O)O[C@H]1CC[C@H]2[C@@H]3CCC4=CC(=O)CC[C@]4(C)[C@H]3CC[C@]12C |  | 50.8 µM (active) |

| Structure (SMILES) | outcome | AC50 |
| --- | --- | --- |
| COc1ccc(O)c(C(C)(C)C)c1 | inactive |  |
| CC1=C2C[C@H]3[C@@H](CC=C4C[C@@H](O)CC[C@@]43C)[C@@H]2CC[C@]12O[C@@H]1C[C@H](C)CN[C@H]1[C@H]2C | inactive |  |
| O=C(N[C@H]1CN2CCC1CC2)c1cc2ccoc2cn1 | inactive |  |
| NS(=O)(=O)C(F)(F)C(F)(F)C(F)(F)C(F)(F)C(F)(F)C(F)(F)C(F)(F)C(F)(F)F | inactive |  |
| Oc1ccc(C(c2ccc(O)cc2)(C(F)(F)F)C(F)(F)F)cc1 | inactive |  |
| ClC(Cl)=C(c1ccc(Cl)cc1)c1ccc(Cl)cc1 | inactive |  |
| C[C@]12CCC(=O)C=C1CC[C@@H]1[C@@H]2CC[C@@]2(C)[C@H]1CC[C@]2(C)O | inactive |  |
| CCCN(CCC)N=O | inactive |  |
| CC(C)(c1ccccc1)c1ccc(O)cc1 | inactive |  |
| Cc1cc2c3c(c1)C(c1ccccc1)=N[C@@H](NC(=O)c1ccncc1)C(=O)N3CC2 | inactive |  |
| CC(C)(O)C(=O)Nc1ccc([N+](=O)[O-])c(C(F)(F)F)c1 |  | 0.522 µM (active) |
| CCCCCCOC(=O)c1ccccc1C(=O)OCCCCCC | inactive |  |
| N#Cc1ccc(N(CC(N)=O)CC(F)(F)F)cc1C(F)(F)F | inactive |  |
| Clc1ccc(Cl)cc1 | inactive |  |
| Clc1ccc(C(c2ccccc2Cl)C(Cl)(Cl)Cl)cc1 (stereo not drawn) | inactive |  |
| c1cc2ccc3cccc4ccc(c1)c2c34 |  | 113 µM (active) |
